Assay outcomes as filed in PubChem.
PAX8 reporter – inhibitors of PAX8 transcriptional activity in RMG-I cells | RMG-I TPO-luciferase reporter, SteadyGlo, 24 h | inhibition, % at 12.6 µM | 360,000 compounds, 1.2% hits | AID 652154;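 active means mean replicate inhibition at least 60% with every replicate also reaching 60%; inconclusive means only one of the two criteria is met; inactive means mean below 60% and not all replicates reaching 60%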;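 further: luciferase light reporting Pax8 driven TPO promoter activity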
MITF TRPM1 inh – reduces MITF-dependent TRPM1 promoter luciferase signal; SK-MEL-5 TRPM1 promoter luciferase, 24 h; inhibition, % at 12.5 µM; 330,000 compounds, 0.83% hits;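 active means mean inhibition across replicates of 60% or more, whatever share of single replicates reaches that level; inconclusive means some that reach 60%, reason not given; inactive means mean inhibition across replicates below 60%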
Shn3 inh set2 – inhibitors of Schnurri-3 3'UTR reporter in osteoblasts; Clone20 osteoblast Shn3 3'UTR firefly luciferase, 24 h; inhibition, % at 12.5 µM; 360,000 compounds, 0.52% hits; AID 588674;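 active means mean inhibition of at least 75% with every replicate also reaching 75%; inconclusive means mean inhibition at least 75% but some replicate below; inactive means mean inhibition below 75%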
EBV LMP1 NFkB – reduces LMP1-driven NF-kappaB luciferase signal; LMP1-induced NF-kappaB luciferase reporter cells, luminescence; inhibition, % at 12.5 µM; 350,000 compounds, 0.69% hits; AID 504558; in the data active means inhibition above about 41%; inconclusive means no clear call, values can overlap the other calls
aSyn 5UTR inh – MLPCN primary screen, SNCA 5' untranslated region | alpha-synuclein 5'UTR reporter, inhibitor activity | inhibition, % (tested at 7.5 µM) | 300,000 compounds, 0.82% hits; in the data active means inhibition above about 60%; inconclusive means no clear call, values can overlap the other calls;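 further: H4 neuroglioblastoma cells stably carrying SNCA 5'UTR luciferase fusion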
A number is an active result; . = inactive; ? = inconclusive; / = no result shown. In the library only some 2.1% were active in any assay of this set; here they are far more common.

SMILES	PAX8 reporter	MITF TRPM1 inh	Shn3 inh set2	EBV LMP1 NFkB	aSyn 5UTR inh
O=C(c1ccc(F)cc1)C1CCN(Cc2ccccc2)CC1	.	.	.	.	/
CN1C(=O)c2cc(NC(=O)c3ccc(Cl)cc3)ccc2OC[C@H]2O[C@H](CC(=O)NCc3cccc(F)c3)CC[C@H]21	.	/	/	/	/
CC1=C(C(=O)OCc2ccc3c(c2)OCO3)C(c2ccccc2)NC(=O)N1 (configuration not stated)	/	.	.	68.7	.
Cc1ccc2c(c1)S/C(=C/c1ccc[n+](C)c1)N2CCO	.	.	.	.	.
O=C(CSc1nnc(-c2ccccc2)o1)Nc1ccccc1F	.	/	.	53	74
COc1cccc(CC2(CO)CCN(Cc3ccc(NC(C)=O)cc3)CC2)c1	.	.	.	.	.
N#C/C(=C\c1ccc(N2CCOCC2)o1)c1ccccc1	/	.	92	.	.
C#CCOCCOCCOCCNc1nc(N2CCN(C(=O)CCCCCCCCCCNC(=O)[C@H]([C@@H](C)CC)n3cc(CCCCN=C(N)N)nn3)CC2)nc(N2CCN(C(=O)CCCCCCCCCCNC(=O)[C@@H]([C@H](C)O)n3cc(C)nn3)CC2)n1	/	65.0	.	.	/
CCOc1ccc(NC(=O)CSc2nnc(Cn3cnc([N+](=O)[O-])n3)n2C)cc1	.	.	.	.	.
Cc1nn(C(C)C)c(C)c1CN1CCC(C(=O)Nc2cccc(-c3cccc(F)c3)c2)CC1	.	61	.	.	.
Cc1noc(C)c1NC(=O)N[C@H]1CC[C@@H](CCNC(=O)C2CCC2)O[C@H]1CO	.	/	/	/	/
COc1ccc(CCn2nnnc2C(c2ccc(Cl)cc2)N2CCN(C)CC2)cc1OC (configuration not stated)	/	.	.	.	.
Cc1cc(NC(=O)CC2CCCC2)n(-c2nc3ccccc3[nH]2)n1	/	.	.	.	.
C[C@@H]1CCCCO[C@@H](CN(C)Cc2ccccc2)[C@@H](C)CN([C@@H](C)CO)C(=O)c2cc(NS(=O)(=O)c3ccccc3)ccc2O1	.	/	/	/	/
CC1CCc2nc(NC(=O)C3CC3)sc2C1 (configuration not stated)	/	.	.	.	.
CN(N=Cc1ccccc1O)c1ccc2ccccc2n1	.	/	.	.	/
CC(=O)n1cc(N(C(=O)CCl)c2ccc(Cl)cc2)c2ccccc21	/	/	.	/	103
COc1ccccc1S(=O)(=O)N1CC[C@@H]2[C@H]1c1cc(-c3ccc(C#N)cc3)ccc1N(C)[C@H]2CO	.	/	/	/	/
O=C(C[C@@H]1CC[C@H]2[C@@H](COC[C@@H](O)CN2C(=O)Nc2ccc(F)cc2)O1)NCCCN1CCOCC1	.	/	/	/	/
O=C(N/N=C/c1c(O)ccc2ccccc12)Nc1ccccc1	.	/	/	/	.
C(=N\Nc1nc2ccccc2[nH]1)/c1ccc2ncccc2c1	.	.	.	.	95
COc1ccc(C2Nc3ccccc3C(=O)N2c2ccccc2)cc1CSc1ccccn1 (configuration not stated)	.	.	.	.	.
CC(C)(C)OC(=O)CNC(=O)c1nc[nH]c1C(=O)NCc1ccc(CNC(=O)OC(C)(C)C)cc1	.	.	.	.	.
C=CC(=O)N=c1sc2ccccc2n1-c1ccccc1	92.4	.	.	.	69.7
CO[C@@H]1CN(C)C(=O)c2cc(NC(=O)c3ccc(-c4ccccc4)cc3)ccc2OC[C@H](C)NC[C@H]1C	84	/	/	/	/
SMILES	PAX8 reporter	MITF TRPM1 inh	Shn3 inh set2	EBV LMP1 NFkB	aSyn 5UTR inh
S=C(NCCc1ccccc1)NCCc1ccccc1	.	.	.	.	.
COc1cccc(C2=N/C(=C\N(C)C)C(=O)O2)c1	/	.	.	.	.
CCc1nc2c3cnn(-c4cc(Cl)ccc4C)c3ncn2n1	/	.	.	.	.
CN(C)CCCN(C(=O)CCc1ccccc1)c1nc2ccc(Cl)cc2s1	.	.	.	.	109
Cc1ccc(S(=O)(=O)Nc2ccc3c(c2)C(=O)N([C@@H](C)CO)C[C@H](C)[C@@H](CN(C)C(=O)Nc2ccc(C(F)(F)F)cc2)OCCCC[C@@H](C)O3)cc1	75	/	/	/	/
CCOC(=O)C1CCCN(C(=O)Cn2sc3nc(C)cc(C)c3c2=O)C1 (configuration not stated)	/	.	97	.	.
C=CC[n+]1c(-c2ccc(OC)c(OC)c2)csc1NNC(=O)Nc1ccccc1	/	.	90	.	.
N#C[C@H]1[C@@H](c2ccc(-c3ccccc3F)cc2)[C@H](CO)N1C(=O)C1CCC1	.	/	/	/	/
Cc1ccc(S(=O)(=O)N(C)C[C@H]2Oc3c(NC(=O)Nc4cccc5ccccc45)cccc3C(=O)N([C@@H](C)CO)C[C@@H]2C)cc1	103	.	.	.	/
C[C@@H]1CCCCO[C@H](CN(C)S(=O)(=O)c2ccc(F)cc2)[C@@H](C)CN([C@@H](C)CO)C(=O)c2cc(NC(=O)Nc3ccc(C(F)(F)F)cc3)ccc2O1	64.5	/	/	/	/
O=C(/C(=C/c1ccc(Cl)cc1)c1nc2ccccc2[nH]1)c1cccs1	/	95	88	.	.
CCCCC(=O)N1CCN(c2ccc(OC)cc2[N+](=O)[O-])CC1	87	.	.	.	.
Cc1scc(C(=O)N/N=C/c2ccc([N+](=O)[O-])o2)c1C	.	100	.	.	85
Cn1nc(-c2ccc(N3CCCCC3)c(NC(=O)c3ccco3)c2)c2ccccc2c1=O	/	.	.	.	67
COc1ccc2c3c(n(C)c2c1)[C@H](CO)NCC31CCN(Cc2cc(-c3ccccc3)on2)CC1	82	/	/	/	/
CC(=O)OCCNc1cc(Sc2nc3ccccc3[nH]2)c2nonc2c1[N+](=O)[O-]	.	80	98	.	.
Cc1c(NC(=O)C(C)OC(=O)CNC(=O)c2ccc(C(C)(C)C)cc2)c(=O)n(-c2ccccc2)n1C (configuration not stated)	.	.	.	.	.
COC(=O)NC(C)N1C(=O)C2C3C=CC(C3)C2C1=O (configuration not stated)	.	.	.	.	.
CCC(=O)NC(=S)Nc1ccccc1C(F)(F)F	/	.	.	72.9	.
O=C(Nc1ccc2c(c1)OCO2)c1ccccn1	.	.	.	.	/
COc1ccccc1N(CC(=O)N/N=C/c1ccc(OCC(=O)NCc2ccco2)cc1)S(=O)(=O)c1ccc(C)cc1	/	.	.	.	.
CC(C)(C)OC(=O)NCCCCCNC(=O)c1nc[nH]c1C(=O)NCc1ccc(CNC(=O)OC(C)(C)C)cc1	72	.	89	.	/
CCCCC(=O)NC(c1cccs1)c1cc(Cl)c2cccnc2c1O (configuration not stated)	?	.	.	.	80
COc1ccc(C(=O)NNC(=O)c2ccccn2)cc1	103.6	85.4	.	.	79.0
C[C@@H]1CCCCO[C@H](CN(C)C(=O)Nc2ccccc2)[C@@H](C)CN([C@@H](C)CO)C(=O)c2cc(NS(=O)(=O)c3ccc(Cl)cc3)ccc2O1	66	/	/	/	/
SMILES	PAX8 reporter	MITF TRPM1 inh	Shn3 inh set2	EBV LMP1 NFkB	aSyn 5UTR inh
O=C(OCC(F)(F)F)c1cccc(COc2ccc3ccccc3c2)c1	/	91	.	79	107
CC1(C(=O)NS(=O)(=O)C2CC2)CCN(C(=O)c2ccc3c(c2)OCO3)C1 (configuration not stated)	.	/	.	/	/
COc1cc(OC)cc(C(=O)NNC(=O)c2ccccn2)c1	.	.	.	.	72.7
COc1cccc(-c2ccc3c(c2)[C@H]2[C@H](CCN2C(=O)NC2CCCCC2)[C@@H](CO)N3C)c1	96	/	/	/	/
CCC(CC)c1nnc(NC(=O)CCS(=O)(=O)Cc2ccccc2)s1	62	.	.	.	.
S=c1[nH]nc(C2CCCCC2)n1/N=C/c1ccncc1	.	.	.	48.1	.
COc1ccc(S(=O)(=O)N2c3cc(Cl)ccc3Oc3nc4ccccc4nc32)cc1	/	.	.	.	100
